Measured values taken from the supplement of paper PMC6555819.

How the values were obtained:
Test in all cases: PBM binding z-score (relative to random genomic background probes); higher = stronger binding; sequences stand for … in GC…GCGATTGACAGCGTAGAATGAAGG
[1] = tested on: FXR:RXRa (NR concentration 270 nM, RXRa partner concentration 90 nM)
Procedure, shortened: (§1)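 Ligand-free nuclear receptor dimers were bound for 1 h to custom Agilent 4×180K protein-binding microarrays. Detection used antibodies against each partner (one per run). Binding z-scores rest on regression-normalized fluorescence, with random background probes as the reference.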

[2] = tested on: LXRa:RXRa (NR concentration 270 nM, RXRa partner concentration 90 nM)
Procedure, shortened: as §1

[3] = tested on: LXRa homodimer (NR concentration 270 nM)
Procedure, shortened: as §1

[4] = tested on: LXRb:RXRa (NR concentration 270 nM, RXRa partner concentration 90 nM)
Procedure, shortened: as §1

[5] = tested on: LXRb homodimer (NR concentration 270 nM)
Procedure, shortened: as §1

[6] = tested on: PPARa:RXRa (NR concentration 270 nM, RXRa partner concentration 90 nM)
Procedure, shortened: as §1

[7] = tested on: PPARg:RXRa (NR concentration 180 nM, RXRa partner concentration 90 nM)
Procedure, shortened: as §1

[8] = tested on: PPARg:RXRa 270nM:90nM, anti-RXR (NR concentration 270 nM, RXRa partner concentration 90 nM)
Procedure, shortened: as §1

[9] = tested on: PPARg:RXRa 30nM:10nM, anti-RXR (NR concentration 30 nM, RXRa partner concentration 10 nM)
Procedure, shortened: as §1

[10] = tested on: PPARg:RXRa 90nM:30nM, anti-RXR (NR concentration 90 nM, RXRa partner concentration 30 nM)
Procedure, shortened: as §1

[11] = tested on: PPARg:RXRa DBDmut IVT, anti-RXR (DBD mutation: RXRa K156A/R161A, NR concentration 270 nM, RXRa partner concentration 90 nM)
Procedure, shortened: as §1

[12] = tested on: PPARg:RXRa IVT, anti-PPARg (NR concentration 270 nM, RXRa partner concentration 90 nM)
Procedure, shortened: as §1

[13] = tested on: PPARg DBDmut:RXRa IVT, anti-PPARg (DBD mutation: PPARg1 K132A/R137A, NR concentration 270 nM, RXRa partner concentration 90 nM)
Procedure, shortened: as §1

[14] = tested on: PPARg DBDmut IVT, anti-PPARg (DBD mutation: PPARg1 K132A/R137A, NR concentration 270 nM)
Procedure, shortened: as §1

[15] = tested on: PPARg homodimer (NR concentration 180 nM)
Procedure, shortened: as §1

[16] = tested on: PXR:RXRa (NR concentration 270 nM, RXRa partner concentration 90 nM)
Procedure, shortened: as §1

[17] = tested on: PXR homodimer (NR concentration 270 nM)
Procedure, shortened: as §1

[18] = tested on: RARa:RXR (NR concentration 270 nM, RXRa partner concentration 90 nM)
Procedure, shortened: as §1

[19] = tested on: RARa homodimer (NR concentration 270 nM)
Procedure, shortened: as §1

[20] = tested on: RARb:RXRa (NR concentration 270 nM, RXRa partner concentration 90 nM)
Procedure, shortened: as §1

Sequence	PBM binding z-score [1]	PBM binding z-score [2]	PBM binding z-score [3]	PBM binding z-score [4]	PBM binding z-score [5]	PBM binding z-score [6]	PBM binding z-score [7]	PBM binding z-score [8]	PBM binding z-score [9]	PBM binding z-score [10]	PBM binding z-score [11]	PBM binding z-score [12]	PBM binding z-score [13]	PBM binding z-score [14]	PBM binding z-score [15]	PBM binding z-score [16]	PBM binding z-score [17]	PBM binding z-score [18]	PBM binding z-score [19]	PBM binding z-score [20]
CCTACTGGGTCATCAGGTCATTGATATCAACGTT	4.46	3.76	2.34	3.19	-0.201	4.86	7.61	6.52	4.45	5.99	6.76	7.36	1.4	0.93	3.28	3.76	0.934	4.74	1.85	3.9
ACAGACAGGTGATGAAGGTAACTCACGCTATCAT	-0.0545	0.135	-0.0211	0.0443	-0.474	0.247	0.81	0.393	0.232	-0.0255	0.262	0.375	0.0319	-0.0294	0.0571	0.00932	0.106	0.165	0.142	0.289
ATCTCTGGGTAAAGATAGTTCAGTGAATGCAAAT	-0.122	3.7	0.422	0.738	0.449	0.473	0.419	0.54	0.327	0.434	1.83	1.65	1.05	1.76	0.681	1.17	0.829	0.549	1.1	0.828
ACTAGTTGGTCAGCTGAGGTCACACATAATTCGG	3.42	3.14	2.03	3.37	1.17	3.6	1.8	2.34	0.875	1.62	1.85	2.53	0.818	1.05	2.38	5.42	1.87	4.34	1.21	3.51
AGAATGAGGTTAAGATCAGGGATACAGAATACAT	2.25	1.75	0.0573	1.78	0.0208	3.7	2.77	2.46	0.866	1.71	3.07	2.89	0.847	0.843	0.828	1.23	0.547	2.08	0.49	1.92
ATCTCTGGGTAAAGTTCAGTGAAAGATCGATAGA	1.19	1.87	1.6	1.39	1.23	2.87	4.06	5.26	3.21	4.78	1.98	2.87	0.904	1.34	1.32	2.12	1.91	1.55	1.47	2.73
GAGACAGGGTCAAGGCCAGAGTACGCGTATTGAT	6.57	3.62	-0.408	3.43	-0.789	5.24	4.71	4.73	1.4	3.22	1.79	2.9	0.251	-0.239	2	3.78	-0.543	4.4	0.471	4.2
AGAATGAGGTTATACGTAGATGAGGGAAGAAAGT	2.17	1.97	0.0433	1.72	0.276	3.19	2.17	2.49	1.05	1.88	3.97	2.32	1.45	0.893	1.18	1.18	0.759	1.96	0.66	1.57
CTCGACAGGTCGGTTGAGGTGAGTATACGGATAA	1.43	-0.211	-0.296	-0.278	-0.791	0.423	0.166	-0.237	-0.356	-0.324	-0.656	0.236	-0.149	-0.718	-0.0437	0.653	-0.282	0.493	-0.539	0.905
AGTCAAAGTTCAGGACGAGGAAACGTAAAGCACG	3.83	3.6	0.784	1.92	0.307	3.21	5.02	5.02	2.33	4.27	-0.351	1.46	0.63	0.55	1.71	2.42	0.845	2.26	-0.0138	4.25
CGTCCAAGGTCATAGGCGGTCAGTGAAGACAGAT	7.45	6.83	2.89	4.79	0.324	5.55	4.7	5.18	1.82	3.6	2.93	3.58	-0.0996	0.332	2.85	5.12	1.57	4.75	1.15	4.94
CAGCCTAGGTTAGGGCCAGTATAGGAGGAACGTT	-0.436	-0.473	-0.564	-0.633	-1.42	-0.175	0.211	-0.361	-0.521	-0.278	-0.289	-0.377	-1.05	-1.1	-1.26	-0.636	-0.655	-0.399	-0.834	0.516
CCTAGCAGGCCAATCTGGGTCAGTCAAGGCTTGA	0.816	0.419	-0.663	0.0551	-1.41	1.97	0.228	0.88	-0.729	0.114	3.27	3.61	-0.788	-1.02	-0.0146	0.0599	-0.751	0.0549	-0.68	1.28
GCGACTGGGGCATCAGCAGGGTACCATAACTTAA	-0.653	-0.542	-0.531	0.192	-0.913	0.58	0.759	0.382	-0.46	-0.166	3.75	2.79	-0.747	-0.946	-0.494	-0.289	-0.457	-0.268	-1.05	0.517
TCGAGTAGGTTAGGTGCATTCAGAATGGCGTCGA	-0.264	-0.0402	-0.55	0.172	-1.05	0.236	-0.209	0.709	0.736	0.505	1.94	1.03	-0.609	-0.486	-0.132	0.0438	0.333	-0.0756	-0.18	0.175
